Only a selection was taken, and hits are over-represented in it overall.
ROC1-CUL1 inh: inhibitors of human ROC1-CUL1 ubiquitin ligase activity; P62877+Q13616; in vitro K48 di-Ub FRET, acceptor:donor ratio, 45 min; inhibition, % at 10 µM; 0.6% of 140,000 active; AID 1347404; in the data active = inhibition above about 25%
Target sequence (P62877 whole entry, looked up): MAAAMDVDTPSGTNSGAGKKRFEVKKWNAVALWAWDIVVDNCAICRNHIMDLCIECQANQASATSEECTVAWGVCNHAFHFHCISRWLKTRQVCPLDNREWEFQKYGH
Target sequence (Q13616 whole entry, looked up): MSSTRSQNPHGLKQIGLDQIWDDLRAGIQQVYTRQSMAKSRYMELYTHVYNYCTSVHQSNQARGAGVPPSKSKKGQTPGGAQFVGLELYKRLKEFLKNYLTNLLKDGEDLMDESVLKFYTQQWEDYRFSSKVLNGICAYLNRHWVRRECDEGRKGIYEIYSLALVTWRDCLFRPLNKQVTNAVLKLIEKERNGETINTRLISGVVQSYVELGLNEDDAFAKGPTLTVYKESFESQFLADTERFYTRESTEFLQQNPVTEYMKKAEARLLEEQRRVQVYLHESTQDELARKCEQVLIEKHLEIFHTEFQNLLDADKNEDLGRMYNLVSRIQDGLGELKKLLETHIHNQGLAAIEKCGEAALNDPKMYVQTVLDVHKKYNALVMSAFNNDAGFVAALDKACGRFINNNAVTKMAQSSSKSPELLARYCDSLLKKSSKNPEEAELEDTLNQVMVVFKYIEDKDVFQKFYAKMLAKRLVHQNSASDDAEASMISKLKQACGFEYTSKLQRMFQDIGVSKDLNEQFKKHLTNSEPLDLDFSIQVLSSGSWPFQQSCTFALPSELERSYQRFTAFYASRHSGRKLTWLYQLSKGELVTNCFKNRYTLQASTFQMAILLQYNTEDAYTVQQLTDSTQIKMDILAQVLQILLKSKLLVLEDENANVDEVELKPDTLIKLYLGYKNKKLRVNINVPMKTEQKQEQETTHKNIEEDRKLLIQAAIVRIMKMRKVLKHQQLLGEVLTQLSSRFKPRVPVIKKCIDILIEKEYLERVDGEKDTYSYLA
* = called active by the depositor.

SMILES	ROC1-CUL1 inh
CCOc1cc(C(c2c(C)[nH][nH]c2=O)c2c(C)[nH][nH]c2=O)cc(Br)c1OCc1cccc2ccccc12	26.0*
CCc1nc(N)c(C#N)c(N)c1C#N	-1.9
CCc1nc2ccccc2c(=O)n1Cc1ccccc1	-2.7
COc1ccccc1-c1c(C)nn2c(C(F)(F)F)cc(-c3ccncc3)nc12	7.2
Cc1cc(C)cc(N2C(=O)/C(=C/c3cn(CC(=O)N4CCC(C)CC4)c4ccccc34)C(=O)NC2=S)c1	-5.7
CC(=O)Nc1ccccc1CCC(=O)O	-3.4
O=C(CSc1nc2ccccc2c(=O)[nH]1)c1ccc(Cl)cc1	2.2
COC(=O)c1cc2c(-c3ccccc3)cc3ccccn3c-2c1C(=O)OC	4.6
Cc1ccc(-n2c(SCC(N)=O)nnc2-c2ccc(Cl)cc2)cc1	3.9
O=C(NNC(=O)C1CC=CCC1C(=O)O)c1ccc(OC2CCCC2)cc1 (centres undefined)	8.5
c1ccc(-c2nnc(-c3ccco3)nc2N2CCCC2)cc1	-10.4
CCn1c(O)c(N=NC(=O)c2ccccn2)c2ccccc21	3.8
CC(C)NC(=O)C(C)Oc1ccc(Cl)cc1 (centres undefined)	-4.0
COCCCn1c(CN2CCCC(CN3CCCC3=O)C2)cnc1S(C)(=O)=O (centres undefined)	11.7
CCCCC(=O)N1CCN(Cc2ccc(F)cc2)CC1	-3.2
COc1cc(/C=C2/C(=O)NN(c3ccc(Br)cc3)C2=O)cc(Br)c1OC	7.1
c1ccc2c[n+](Cc3nc4ccccc4[nH]3)ccc2c1	9.7
COc1ccc(-c2cnnc(N(C)CCC3CCOCC3)n2)cc1OC	8.4
Cc1ncsc1CCC(=O)N1CCc2c([nH]c3ccccc23)C1C(C)(C)C (centres undefined)	-0.8
O=C1C2C(c3ccc(Br)cc3)OC3(C(=O)c4ccccc4C3=O)C2C(=O)N1c1ccc([N+](=O)[O-])cc1 (centres undefined)	4.0
O=C(COC(=O)c1ccc(C(O)c2ccccc2)cc1)c1ccccc1 (centres undefined)	32.3*
COC(=O)c1cccc2c1N[C@@H](c1ccncc1)[C@H]1CC=C[C@@H]21	0.4
COc1cc(/C=C2\C(=O)NN(c3ccccc3)C2=O)cc(Cl)c1OCc1ccc(Cl)c(Cl)c1	56.8*
CC1(C2CCN(C(=O)Cc3ccc(Cl)cc3)CC2)NC(=O)N(C2Cc3ccccc3C2)C1=O (centres undefined)	-0.6
CCOC(=O)C1=C(C)N=c2s/c(=C\c3ccccc3)c(=O)n2C1c1ccc(OC)c(OCC)c1 (centres undefined)	2.7
SMILES	ROC1-CUL1 inh
CC(NC(=O)COc1ccc2ccccc2c1)C(=O)N/N=C/c1cccc(Cl)c1Cl (centres undefined)	3.8
COc1cc2c(-c3cc(Br)ccc3O)nc3c(c(-c4ccccc4)nn3-c3ccccc3)c2cc1OC	5.6
CC(C)CNS(=O)(=O)c1ccc(OCC(=O)NCc2ccccn2)cc1	4.2
O=C1S/C(=C\c2cc(Br)c(O)c(Br)c2)C(=O)N1Cc1ccc(F)cc1	30.7*
Cc1ccc(S(=O)(=O)CCCCCS(=O)(=O)c2ccc(C)cc2)cc1	6.7
O=C1NC(=S)N=C1Cc1ccc(OCc2cccc(C(=O)O)c2)cc1	25.7*
O=c1cc(Cl)nc2n1CCCS2	5.2
Cn1c(=O)c2c(nc3n2CCCN3C2CCCCCCC2)n(C)c1=O	0.7
O=c1cc(C(F)(F)C(F)(F)C(F)(F)C(F)(F)F)nc(-c2ccccc2)[nH]1	5.1
Cc1ccc(-c2nn3c(-c4cccs4)c(C#N)cnc3c2Br)cc1	-0.4
O=c1cc(C2CCCNC2)nc(Cc2cccs2)[nH]1 (centres undefined)	7.8
COc1ccc(Nc2nc(NCCO)c3ccccc3n2)c(OC)c1	-2.0
CN1C(=O)C(=C/C=C/c2ccco2)C(=O)N(C)C1=S	44.8*
CC(=O)NCc1cc(=O)[nH]c(C(C)(C)C)n1	-6.2
Cc1ccccc1C(=O)N1CCN(c2ccc(NC(=O)CSc3ccc(Cl)cc3)cc2)CC1	29.7*
CN(C)C=NC1=C(C#N)C(c2ccc(F)cc2)c2c(-c3ccccc3)nn(-c3ccccc3)c2O1 (centres undefined)	-7.8
COc1cc(/C=C2/C(=O)NN(c3ccc(C)c(Cl)c3)C2=O)ccc1OCc1ccccc1	0.9
CC(=O)NC(N(Cc1ccccc1)Cc1ccc2c(c1)OCO2)(C(F)(F)F)C(F)(F)F	-3.6
O=C(COc1ccccc1-c1ccnn1-c1ccccc1)N/N=C/c1cc2ccccc2nc1Cl	-3.8
N=C1C(=O)c2c(N)cccc2C(=O)C1Br (centres undefined)	102.5*
O=C1SC(SCc2ccccc2Cl)=N/C1=C\c1ccc(C(=O)O)cc1	54.2*
CCN1C(=O)CC2(CCN(C)CC2)C1=O	-8.2
COc1ccc(S(=O)(=O)Nc2cc(Sc3ncn[nH]3)c(O)c3ccccc23)cc1	96.8*
COc1cccc(N2CCN(Cc3nc(N)nc(Nc4ccc(Cl)cc4)n3)CC2)c1	6.2
COc1cccc([C@@H]2Nc3ccc(C(=O)O)cc3[C@@H]3C=CC[C@@H]32)c1OC	-12.2
SMILES	ROC1-CUL1 inh
Cc1ccc(/C=C2\N=C(c3ccc(C)cc3)OC2=O)cc1	-6.9
OCCN1c2ccccc2CCc2ccccc21	-1.9
CC(C)n1cc(C(=O)NC(C)(C)C)c(=O)c(C(=O)N(C)Cc2ccccc2)c1	-0.4
CC(C)C1=NN2C(=N)/C(=C\c3cn(Cc4cccc5ccccc45)c4ccccc34)C(=O)N=C2S1	8.6
Cc1nc2c(=O)n(C)c(=O)n(C)c2nc1Cl	71.5*
CCCCCCOc1ccc(/C(CCCCC/C(=N\O)c2ccc(OCCCCCC)cc2)=N\O)cc1	-2.9
COc1ccc(-c2[nH]nc3c2C(c2cc(I)cc(I)c2O)C(C#N)C(=N)O3)cc1 (centres undefined)	28.2*
CC(=O)c1cc(CC(=O)N2CCC(N3CCC(C(=O)NC4CC4)CC3)CC2)cs1	-1.8
Cc1ccc(C)n1NC(=O)C(O)(c1ccccc1)c1ccccc1	1.9
O=C(O)c1cccc(-c2ccc(/C=c3/sc4n(c3=O)C(c3cccc(F)c3)C3=C(N=4)c4ccccc4CC3)o2)c1 (centres undefined)	72.9*
O=C(/C=C/c1ccc(Cl)cc1Cl)N1CCN(c2ncccn2)CC1	-2.1
Cc1ccc(Cn2nnc3c2C(=O)c2ccccc2C3=O)cc1	65.3*
COc1ccc2c(=O)c(Br)cccc2c1OC	2.9
CCN1CC=C2C(C#N)C(=N)C(C#N)(C#N)C(c3cc(OC)c(OC)c(OC)c3)C2C1 (centres undefined)	-1.3
CCc1nn2c(N)c(C=C3C=C(Cl)C(=O)C(Cl)=C3)c(=O)nc2s1	6.6
CCCOc1c(Cl)cc(C(=O)O)cc1OCC	4.8
N#Cc1c(-c2ccc(-c3ccccc3)cc2)csc1N	-0.5
CCc1ccc(Sc2c(N)c3c(c(N)c2Sc2ccc(CC)cc2)C(=O)c2ccccc2C3=O)cc1	0.4
Cc1cc(OCC=C(Cl)Cl)c2cccc(C)c2n1	1.1
COc1cc(/C=C2\C(=O)NN(c3ccccc3)C2=O)cc(Cl)c1OCCCOc1ccccc1	93.5*
CC1C(=NC(=O)CSc2nnc(Cc3ccccc3)o2)C(=O)N(c2ccccc2)N1C (centres undefined)	-1.1
C=CCn1c(=O)c2c(nc3n(-c4ccccc4)c(C)c(C)n23)n(C)c1=O	2.4
Cc1ccc(N2NC(=O)/C(=C/c3ccccc3OCc3ccccc3)C2=O)cc1	7.1
O=C(NCCc1cnccn1)c1coc(CN2CCN(Cc3ccccc3)CC2)n1	5.2
O=C(Oc1cccc2ccccc12)c1ccc(-c2ccc(Cl)cc2)o1	9.0
O=C(NCc1cc2cc(Cl)ccc2[nH]1)c1cc2nc(-c3ccc4c(c3)OCO4)cc(C(F)(F)F)n2n1	2.2

High-throughput results: PubChem, Pan Lab, Icahn School of Medicine at Mount Sinai
